Results: ChEMBL document CHEMBL4513141, “CO-ADD screening of NIH (USA) - Clinical Collection” (2021)
In all, about 23,000 compounds went through this assay and about 30 (0.1%) showed an effect of 50% or more. The full list was thinned out, with strong results kept by preference. Results with a measured potency or affinity are listed apart.

Test system: Pseudomonas aeruginosa
Details: Concentration 20 uM; ASSAY_TEST Inhibition of Bacterial Growth; detection method Absorption (OD600); MEDIA CAMHB; plate type 384well; NBS; CORNING #3640; time 18 hr

| SMILES | Inhibition [%] |
| --- | --- |
| Cc1nnc2n1-c1ccc(Cl)cc1C(c1ccccc1)=NC2 [ALPRAZOLAM] | 52.22 |
| Cc1ncc2n1-c1ccc(Cl)cc1C(c1ccccc1F)=NC2.Cl [MIDAZOLAM HYDROCHLORIDE] | 11.86 |
| Cn1c(=O)c2nc[nH]c2n(C)c1=O.O [THEOPHYLLINE] | 16.98 |
| CN1C(=O)CN=C(c2ccccc2)c2cc(Cl)ccc21 [DIAZEPAM] | 6.74 |
